# Laboratory results taken from ChEMBL document CHEMBL4513216, “Probing the Open Global Health Chemical Diversity Library for Multistage-Active Starting Points for Next-Generation Antimalarials” (ACS Infect Dis, 2020).
# Hit rate of the full screen: of about 68,000 compounds, about 2,700 (4%) showed an effect of 50% or more. The sample holds strong results, similar compounds and a random draw of the others, so the mix is not that of the screen.
# Tested on: Plasmodium berghei
# Assay: Screen against P. berghei liver stage (PbLuc), transformed with Luciferase, at 2uM
# Format: functional, HepG2
# Conditions: tested at 2 uM
row,Compound,INHIBITION
1,O=C(Nc1cccc(C2SCCS2)c1)C1CCCN1c1nccs1 (centres undefined),-7.88%
2,COCCN1C(=O)C[C@H]2[C@H]1CCN2Cc1ccccc1,-34.48%
3,CCN(C)c1cc(CNC(=O)CNC(=O)CC2CCCCC2)ccn1,-15.05%
4,Cc1ncccc1OC1(C(=O)NCCc2ccccn2)CCNCC1,17.94%
5,CC(C)NC(=O)C1CN(C(=O)c2ccccc2)CC12CCOCC2 (centres undefined),34.48%
6,CCc1cccc(OC2CN(C(=O)[C@@H](N)[C@@H](C)O)C2)c1,18.28%
7,Cn1cc(CN2CCc3c(COCC4CC4)cncc3C2)cn1,-11.66%
8,OCC1(NCc2cccc(-n3cccn3)c2)CCOCC1,-2.38%
9,CCC1CN(C(=O)c2cc(CN(C)CCc3ccccc3)on2)CCO1 (centres undefined),-11.41%
10,O=C([C@@H]1COC[C@H]2CN(C3CCOCC3)C[C@H]21)N1CCCO1,35.15%
11,O=C(CCc1ccccc1F)NS(=O)(=O)c1ccc2c(c1)OCCO2,7.71%
12,CCc1nn(C)c(CC)c1CNC(=O)Nc1cccc2c1CCN2C,-1.56%
13,O=C(NCCOc1ccc(Cl)cn1)Nc1cccnc1,-1.56%
14,O=C(CCc1ccc(F)cc1)NS(=O)(=O)c1ccc2c(c1)OCCO2,-15.92%
15,CCc1cc(N2CCCNCC2)n2nc(C)c(C)c2n1,14.23%
16,CC(C)Nc1cccc(CNC(=O)N2CCC(N3CC=CC3)C2)c1 (centres undefined),58.34%
17,COc1cccc(CC(=O)NC2CCCc3cn[nH]c32)c1 (centres undefined),-1.29%
18,Cc1ncsc1CCN(C)C(=O)CN1CCOC1=O,29.13%
19,Cn1cccc(NC(=O)N2CCC(COCc3ccccc3)C2)c1=O (centres undefined),-5.79%
20,CC(C)c1ncncc1C(=O)N1CCCN(Cc2cccs2)CC1,8.37%
21,CC(=O)N(Cc1noc(C)n1)C1CCN(Cc2ccccn2)C1 (centres undefined),6.31%
22,N[C@@H]1c2ccccc2C2(CCN(c3ncccc3C(F)(F)F)CC2)[C@H]1O,-7.99%
23,O=C(CSc1ccc(F)cc1)NS(=O)(=O)c1ccc2c(c1)OCCO2,13.91%
24,Cn1ncc2c(NC3CN4CCC3CC4)nc(-c3ccncc3)nc21 (centres undefined),10.1%
25,Cc1cccn2c(CNC(C)CCc3ccc(O)cc3)cnc12 (centres undefined),-19.78%
26,OC[C@H]1CN(Cc2c(Cl)cncc2Cl)C[C@H]1CN1CCCCCC1,-34.9%
27,CC(C)CN1C[C@@H]2C(=O)NC3(CCN(C(=O)c4cccnc4)CC3)[C@@H]2C1,14.47%

row,Compound,INHIBITION
1,CCN(CCS(=O)(=O)CC)CC1CCCO1 (centres undefined),1.03%
2,CN(C)CCCn1ccnc1C1CCCN(c2ncc(Cl)cc2F)C1 (centres undefined),-18.59%
3,Cc1nn(-c2ccccc2)c2c1c(C(F)F)cc(=O)n2CC(=O)O,13.39%
4,COC1CCN(CCNC(=O)NC(C)c2cccc(Cl)c2)CC1 (centres undefined),-23.58%
5,COC1CCN(C(=O)COC(C)=O)CC(=O)N(C)c2ccccc21 (centres undefined),-46.46%
6,CCN1CCOC(CNCc2ccc(OCc3ccccn3)cc2)C1 (centres undefined),50.75%
7,Nc1ncc(C(=O)N2CCC3(CCCO3)CC2)c(-c2ccccc2)n1,14.83%
8,CCc1nnc2n1CCN(CC(=O)Nc1cc(C)on1)C2,13.91%
9,Cc1oc(-c2ccsc2)nc1CN1CCCC(c2ccnn2C)C1 (centres undefined),13.88%
10,COCCNC(=O)NCCCOC1CCCc2ccccc21 (centres undefined),58.9%
11,COCc1cnc2n1CCN(C(=O)c1ccc3ccccc3n1)C2C (centres undefined),53.08%
12,CCS(=O)(=O)Nc1cnn(Cc2cccc(C)c2)c1,52.95%
13,CCc1n[nH]c(C2CN(Cc3nnc(C4CCC4)o3)CCO2)n1 (centres undefined),-45.21%
14,COc1cccc(NC(=O)N(CCC(F)(F)F)C[C@H](O)CO)c1,50.6%
15,CN(CCNC(=O)N1CCN(Cc2ccon2)CC1)c1ccccc1,-5.97%
16,CC(=O)N1N=C(c2cccs2)OC1C(=O)Nc1ccc(C(C)C)cc1 (centres undefined),19.09%
17,CS(=O)(=O)N1CC(c2ncn3ccccc23)C1,51.36%
18,Cc1nc(C2CCCN(C(=O)CCn3ccccc3=O)C2)no1 (centres undefined),47.23%
19,CC(C)c1ncncc1C(=O)N1CCN(Cc2ccsc2)CC1,58.05%
20,Cc1cc(CNCC2(O)CCOCC2)ccc1Br,-6.29%
21,Cn1ncc2c1CN(Cc1ccccc1F)CC2COCC1CC1 (centres undefined),21.42%
22,CCn1cc(NC(=O)C2CCN(Cc3nc(C)c(C)s3)CC2)cn1,-3.36%
23,O=C1OCCN1Cc1ncnn1Cc1c(F)cccc1Cl,59.94%
24,CC(=O)N(Cc1ncc(C)o1)C1CCN(Cc2ccccc2F)C1 (centres undefined),20.35%
25,O=C(c1cccc(C2CCNC2)c1)N1CCC(c2ccncc2)CC1 (centres undefined),-0.41%
26,CC(C)Nc1cc(-c2c[nH]nc2C2CCN(C(=O)C3CCC3)C2)ccn1 (centres undefined),16.43%
27,CCn1c(NCc2ccccc2)nc2c(C)nn(C)c2c1=O,-1.65%
